# Measured values taken from PubChem BioAssay (Tox21).
# Records with an inconclusive call do not appear. Values without a mark were called inactive. Active and inactive are the calls of the source. The call rests on the fitted dose curve; in most records, active means well fitted inhibition curve with a large enough effect in the repeat runs; inconclusive means weak or mixed curves; inactive means no such curve, though single readings can be large or run the other way.
# Target: Cytochrome P450 2C19 (Homo sapiens) (UniProt P33261)
# Sequence (P33261 whole entry, looked up): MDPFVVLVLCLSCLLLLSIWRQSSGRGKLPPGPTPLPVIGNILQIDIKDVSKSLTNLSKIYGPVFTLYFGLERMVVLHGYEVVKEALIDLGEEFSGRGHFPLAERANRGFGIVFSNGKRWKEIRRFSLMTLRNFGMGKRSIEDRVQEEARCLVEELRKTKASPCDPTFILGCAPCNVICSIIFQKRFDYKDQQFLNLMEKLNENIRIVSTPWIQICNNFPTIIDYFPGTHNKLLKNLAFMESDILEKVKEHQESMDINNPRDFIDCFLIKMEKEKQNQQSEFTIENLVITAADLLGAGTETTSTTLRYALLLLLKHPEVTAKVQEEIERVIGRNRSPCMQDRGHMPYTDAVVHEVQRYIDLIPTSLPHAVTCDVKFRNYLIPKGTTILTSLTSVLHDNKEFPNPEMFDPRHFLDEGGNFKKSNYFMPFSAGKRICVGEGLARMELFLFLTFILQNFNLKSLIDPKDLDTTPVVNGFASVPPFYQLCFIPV
# Assay: Cytochrome P450 Family 2 Subfamily C Member 19 (CYP2C19) small molecule antagonists: luciferase reporter qHTS assay (AID 1671197); further: nearly all actives have a fitted effect of over 65% in size
# Settings: P450-Glo CYP2C19 enzyme, luciferin luminescence, 1 h; series mostly up to 115 µM; activity change, negative = inhibition: at the top concentration
# Procedure, shortened: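 Light output is proportional to CYP2C19 activity: proluciferin substrate is converted to luciferin, then detected by a luciferin detection reagent that also stops the 1 h, 37C NADPH-driven reaction. Ketoconazole serves as positive control.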
# On the % scale 0 is the no-effect control and ±100 the full control effect; potency means the concentration at half of the fitted maximal effect.
SMILES,Potency,"activity change, negative = inhibition"
CCO[Si](CCCS)(OCC)OCC,35.6 µM (active),–
OC[C@H](Cc1cccc(O)c1)[C@H](CO)Cc1cccc(O)c1,32.5 µM (active),–
O=C(NCCc1c[nH]c2ccccc12)c1cccnc1,7.76 µM (active),–
CC(C)(C)OC(=O)c1ccc(O)cc1,63.3 µM (active),–
Oc1cn2c(n1)Nc1ccc(Cl)c(Cl)c1C2,–,3% [at 23.6 µM]
Cc1ccsc1/C=C/C1=NCCCN1C,–,34.9% [at 52.9 µM]
Cc1cccc2nccnc12,–,-1.72%
CCCCCCCCCC(C)=O,–,11.3%
COC(=O)CCCCCCCC(=O)OC,–,-8.66%
CCOC(=O)CC(=O)c1ccccc1,39.9 µM (active),–
O=S(=O)(O)CCN1CCN(CCO)CC1,–,1.39%
CC(C)=O,–,-27.7%
O=C1c2ccccc2C(=O)N1CCl,–,4.46%

# Target: Cytochrome P450 2C9 (Homo sapiens) (UniProt P11712)
# Sequence (P11712 whole entry, looked up): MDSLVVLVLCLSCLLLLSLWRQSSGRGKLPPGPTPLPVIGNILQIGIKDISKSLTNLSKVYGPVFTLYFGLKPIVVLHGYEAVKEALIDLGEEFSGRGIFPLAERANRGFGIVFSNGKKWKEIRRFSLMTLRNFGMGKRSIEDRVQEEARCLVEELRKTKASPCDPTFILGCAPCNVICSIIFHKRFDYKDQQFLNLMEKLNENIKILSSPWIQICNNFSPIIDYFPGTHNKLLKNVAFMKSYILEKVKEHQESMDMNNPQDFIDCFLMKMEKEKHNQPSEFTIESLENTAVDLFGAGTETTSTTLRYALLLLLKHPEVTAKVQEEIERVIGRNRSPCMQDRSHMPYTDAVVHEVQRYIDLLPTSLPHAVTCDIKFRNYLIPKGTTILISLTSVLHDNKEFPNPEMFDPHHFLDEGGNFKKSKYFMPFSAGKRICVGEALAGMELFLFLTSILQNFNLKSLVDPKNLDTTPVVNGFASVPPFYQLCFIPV
# Assay: Cytochrome P450 Family 2 Subfamily C Member 9 (CYP2C9) small molecule antagonists: luciferase reporter qHTS assay (AID 1671198); further: nearly all actives have a fitted effect of over 50% in size
# Settings: P450-Glo CYP2C9 enzyme assay, luciferin luminescence; series mostly up to 115 µM; activity change, negative = inhibition: at the top concentration
# Procedure, shortened: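 P450-Glo proluciferin substrate with CYP2C9 enzyme; 10 min RT preincubation, then NADPH regeneration 1 h at 37C; luciferin detection reagent 20 min RT, luminescence in relative luminescence units.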
SMILES,Potency,"activity change, negative = inhibition"
OC[C@H](Cc1cccc(O)c1)[C@H](CO)Cc1cccc(O)c1,23 µM (active),–
O=C(O)c1cc(Cl)cc([N+](=O)[O-])c1Cl,71 µM (active),–
CC(C)CC(C)CC(C)CC(C)COC(=O)c1ccccc1C(=O)OCC(C)CC(C)CC(C)CC(C)C (configuration not stated),58.7 µM (active),–
CCCCCCCCCC(C)=O,–,-10.1%
CC(=O)NCc1c(I)c(NC(C)=O)c(I)c(C(=O)O)c1I,–,-2.95% [at 53 µM]
COC(=O)CCCCCCCC(=O)OC,–,-25.6%
O=S(=O)(O)c1cc(O)c2ccc(Nc3ccccc3)cc2c1,39.9 µM (active),–
COc1ccc(OC)c(Cl)c1,–,-14.6%
O=C1c2ccccc2C(=O)N1CCl,–,2.87%
O=C(NCCN1CCOCC1)c1ccc(Cl)cc1,–,-2.92% [at 53 µM]
Nc1nnc(-c2cccc(Cl)c2Cl)c(N)n1,–,0.798% [at 53 µM]

# Target: Cytochrome P450 1A2 (Homo sapiens) (UniProt P05177)
# Sequence (P05177 whole entry, looked up): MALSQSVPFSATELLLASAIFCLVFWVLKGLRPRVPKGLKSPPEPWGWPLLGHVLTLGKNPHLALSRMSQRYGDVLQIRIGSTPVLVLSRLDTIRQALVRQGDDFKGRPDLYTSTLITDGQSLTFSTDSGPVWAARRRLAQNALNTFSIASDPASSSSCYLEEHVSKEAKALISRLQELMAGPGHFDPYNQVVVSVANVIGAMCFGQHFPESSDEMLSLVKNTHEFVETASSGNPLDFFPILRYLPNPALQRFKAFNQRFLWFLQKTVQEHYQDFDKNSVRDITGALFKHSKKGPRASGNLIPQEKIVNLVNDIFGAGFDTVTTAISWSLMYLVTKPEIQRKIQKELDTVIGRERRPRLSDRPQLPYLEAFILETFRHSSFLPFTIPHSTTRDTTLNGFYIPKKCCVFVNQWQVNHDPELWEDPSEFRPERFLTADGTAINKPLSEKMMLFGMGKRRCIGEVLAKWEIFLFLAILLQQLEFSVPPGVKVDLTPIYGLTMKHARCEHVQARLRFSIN
# Assay: Cytochrome P450 Family 1 Subfamily A Member 2 (CYP1A2) small molecule antagonists: luciferase reporter qHTS assay (AID 1671199); further: nearly all actives have a fitted effect of over 50% in size
# Settings: P450-Glo CYP1A2 enzyme, luciferin luminescence, 1 h; series mostly up to 53 µM; activity change, negative = inhibition: at the top concentration
# Procedure, shortened: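 Signal from luciferin formed by CYP1A2 from a proluciferin substrate is read as luminescence, expressed in relative luminescence units. Compounds sit with enzyme 10 min, NADPH-driven reaction runs 1 h, all at room temperature.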
SMILES,"activity change, negative = inhibition",Potency
CCO[Si](CCCS)(OCC)OCC,-25.7% [at 115 µM],–
O=C(NCCc1c[nH]c2ccccc12)c1cccnc1,–,12.9 µM (active)
O=C(O)c1cc(Cl)cc([N+](=O)[O-])c1Cl,–,39.9 µM (active)
CC(C)(C)OC(=O)c1ccc(O)cc1,–,31.7 µM (active)
Cc1cccc2nccnc12,-14.6% [at 115 µM],–
CC(=O)NCc1c(I)c(NC(C)=O)c(I)c(C(=O)O)c1I,-26.2%,–
Cc1ccccc1OCC(O)CO (configuration not stated),–,27.5 µM (active)
CC(C)(C)c1nnc(NS(=O)(=O)c2ccc(N)cc2)s1,13.9%,–
CCOC(=O)CC(=O)c1ccccc1,–,28.3 µM (active)
O=S(=O)(O)CCN1CCN(CCO)CC1,-23.7% [at 115 µM],–
O=S(=O)(O)c1cc(O)c2ccc(Nc3ccccc3)cc2c1,-8.08% [at 115 µM],–
CC(C)=O,-4% [at 115 µM],–
C[C@H](N)[C@H](O)c1cccc(O)c1,10.2%,–
N[C@@H](COP(=O)(O)O)C(=O)O,6.27% [at 23.6 µM],–
CCCC/C=C/C=C\C=O,-14.2% [at 115 µM],–
CCN(C)C(=O)Oc1cccc([C@H](C)N(C)C)c1,-14%,–
Nc1nnc(-c2cccc(Cl)c2Cl)c(N)n1,-1.03%,–
CCOC(=O)/C=C/c1ccccc1,–,35.6 µM (active)
